Hits are enriched below; roughly 1.4% of the tested compounds scored in any of these assays.
p53 reactivation: restores transcriptional activity of mutant p53; H1299 p53-A138V BP100-luciferase reporter, luminescence, 24 h; Potency, µM (doses to about 92.2 µM), for inactives: top-dose activity change, positive = activation, actives largely listed as activators; actives 0.063% (n = 320,000); note: potency is the fitted concentration of half-maximal effect; % of control where 0% means no effect; nearly all actives have a fitted effect of over 45% in size
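p53-null H1299 cells stably carrying temperature-sensitive p53-A138V and a BP100-luciferase reporter were pinned with compounds (4-point, 1:5 series) and held 24 hrs at 37 deg C. Luminescence was read 10 min after detection reagent.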
S-ASM inh: inhibitors of human secretory acid sphingomyelinase; P17405; placental ASM, HMU-PC fluorogenic substrate, 60 min; Potency, µM (highest dose often 57.5 µM), for the others: at the top dose activity change, negative = inhibition, usual class: inhibitors; actives 0.006% (n = 340,000); AID 504937; note: potency is the fitted concentration of half-maximal effect
Target sequence (P17405 47-631 limits assumed): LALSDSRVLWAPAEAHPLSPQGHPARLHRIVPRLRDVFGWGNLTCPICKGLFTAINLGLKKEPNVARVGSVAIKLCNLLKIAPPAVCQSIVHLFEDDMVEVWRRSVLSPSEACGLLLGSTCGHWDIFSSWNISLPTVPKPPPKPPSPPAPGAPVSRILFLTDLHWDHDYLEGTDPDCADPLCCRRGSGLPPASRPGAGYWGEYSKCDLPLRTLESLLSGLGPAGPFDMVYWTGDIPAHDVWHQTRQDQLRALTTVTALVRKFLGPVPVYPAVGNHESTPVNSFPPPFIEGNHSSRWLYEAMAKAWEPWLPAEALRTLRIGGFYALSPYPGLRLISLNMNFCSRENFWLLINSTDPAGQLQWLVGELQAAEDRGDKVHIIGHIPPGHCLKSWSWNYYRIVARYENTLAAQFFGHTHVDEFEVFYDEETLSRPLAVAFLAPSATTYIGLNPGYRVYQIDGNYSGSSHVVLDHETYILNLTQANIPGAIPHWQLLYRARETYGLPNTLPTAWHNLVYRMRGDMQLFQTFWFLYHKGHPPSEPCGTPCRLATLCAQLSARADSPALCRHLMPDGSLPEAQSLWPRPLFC
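Human placenta-derived ASM preincubated with compound 10 min at room temperature, then reacted with 9 uM (final) fluorogenic HMU-PC substrate for 60 min at 37 C. Stop solution raises pH to 10; fluorescence read at Ex 386/Em 447 nm.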
KCNH2 3.1 block: blocks the human KCNH2 3.1 channel isoform; actives 0.95% (n = 340,000); U2OS KCNH2 3.1, thallium flux FluxOr; stronger effect = lower value; AID 720553; activity change, % (tested at about 1.8 µM);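 active = maximum activity change below -70%; inconclusive = maximum activity change from -70% to -50%; inactive = maximum activity change above -50%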;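 note: thallium influx rate constant from kinetic fluorescence after stimulation buffer; % is set by controls: 0 for no effect and ±100 for the full control effect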
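Measured as rate of thallium-driven FluxOr signal in transduced U2OS cells carrying the 3.1 channel, read kinetically for 2 min upon stimulation; values are rate constants scaled to DMSO control wells.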
hERG WT inh: KCNH2 (human, wildtype) channel inhibition | Q12809 | U2OS, BacMam KCNH2, thallium flux FluxOr; stronger effect = lower value | activity change, % at 1.84 µM | actives 0.37% (n = 340,000) | AID 720551;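 active = maximum activity change below -70%; inconclusive = maximum activity change between -70% and -50%; inactive = maximum activity change above -50%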; note: % is set by controls: 0 for no effect and ±100 for the full control effect
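U2OS cells transduced with wild-type KCNH2 virus are loaded with FluxOr dye for 45 min, and thallium flux is measured in kinetic reads before and after stimulation buffer. Rate constants are normalized to DMSO controls.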
Mm-Cpn inhibitor: inhibitors of Methanococcus maripaludis chaperonin TRiC (MmCpn); Potency, µM (titrated, usually from 76.9 µM), inactives show at the top dose activity, negative = inhibition, actives largely listed as inhibitors; AID 504842; actives 0.031% (n = 330,000); purified Mm-Cpn ATPase, ADP Transcreener TR-FRET; note: potency is the fitted concentration of half-maximal effect; % is set by controls: 0 for no effect and ±100 for the full control effect; nearly all actives have a fitted effect of over 80% in size
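Inhibition of chaperonin ATP hydrolysis is measured as reduced ADP production, detected by competitive TR-FRET in which signal falls with ADP. Final enzyme 25 nM and ATP 10 uM, reacted 30 min at 37°C.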
uPA generation: cell surface uPA generation inhibition; cell surface uPA generation assay, qHTS; Potency, µM (doses to about 38.3 µM), without a hit: at the top dose activity change, negative = inhibition, actives largely listed as inhibitors; actives 0.31% (n = 330,000); active = well fitted inhibition curve with a large enough effect; inconclusive = small, poorly fitted or top-dose-only effect; inactive = no such curve, though single readings can be large or run the other way; tested in mouse RAW 264.7 cells; note: potency is the fitted concentration of half-maximal effect; % is set by controls: 0 for no effect and ±100 for the full control effect; nearly all actives have a fitted effect of over 55% in size
Active calls of the source: *; i = inactive; ? = inconclusive; . = not tested or not shown. Unless noted, calls come from the whole dose curve; as a rule, active = well fitted curve in the direction sought with a large enough effect; inconclusive = small, poorly fitted or top-dose-only effect, or another doubt; inactive = no such curve, though single readings can be large; an effect the other way counts as inactive or inconclusive.

SMILES	p53 reactivation	S-ASM inh	KCNH2 3.1 block	hERG WT inh	Mm-Cpn inhibitor	uPA generation
COc1cccc(NC(=O)Cc2nc(-c3ccccc3)sc2-c2ccc(C)cc2)c1	?	-7%	-7	i	40µM*	8%
COc1cc(C(=O)OCC#N)ccc1OCc1c(C)noc1C	4%	-6%	-7	1	-1%	11µM*
CC(C)C[C@H]1CN([C@@H](CC(C)C)CN2CCCC2CN2C(=S)NC[C@@H]2Cc2ccc(O)cc2)C(=S)N1CCc1ccccc1 (stereo not given in full)	.	-15%	-9	-17	.	?
O=C(CN(Cc1ccccc1Cl)C(=O)CNS(=O)(=O)c1ccccc1)NCC1CCCO1 (stereo not given)	-1%	5%	-8	-2	0%	23%
Cc1ccc(S(=O)(=O)N(C)CC(=O)NNC(=O)CCS(=O)(=O)c2ccccc2)cc1	-2%	3%	10	3	-1%	16%
Clc1ccc(-c2ccc(/C=N/Nc3cc(N4CCOCC4)nc(N4CCOCC4)n3)o2)cc1	-20%	i	-95*	?	0%	-6%
C[C@@H]1CN([C@@H](C)CO)S(=O)(=O)c2ccc(Br)cc2O[C@@H]1CN(C)C(=O)NC1CCCCC1	.	.	-3	-1	.	.
CSc1ccc(OC2CCN(Cc3ccccc3)CC2)cc1	-10%	1%	-89*	?	-1%	2%
CCN(CC1CCCN(CCc2cccc(F)c2)C1)C(=O)c1cc2ccccc2o1 (stereo not given)	13%	0%	-75*	-24	-1%	-7%
COc1ccc([N+](=O)[O-])c(OC)c1C(=O)NC(=O)Nc1c(F)cc(F)cc1F	0%	0%	10	-4	-12%	-2%
CCOc1ccc2nc(N(CCN(CC)CC)C(=O)/C=C/c3cccs3)sc2c1	5%	-9%	-80*	?	0%	-2%
CCOC(=O)C1=C(Nc2ccc(OC)cc2)C(N)=NC1=N	.	.	14	-1	.	.
O=[N+]([O-])c1ccc(N2CCN(Cc3ccccc3)CC2)c(S(=O)(=O)N2CCOCC2)c1	-1%	-6%	-73*	-43	1%	-5%
CCOC(=O)C1(Cc2cccc(OC)c2)CCN(Cc2ccc(OC)c(OC)c2)CC1	-2%	-1%	-70*	18	5%	-4%
Nc1ccc(-c2nc3ncccc3o2)cc1	-7%	i	6	1	-8%	?
O=C(CN1CCCC1)N/N=C/c1c(O)ccc2ccccc12	.	70%	-23	2	-2%	5µM*
Cc1cccc(NC(=O)Nc2c(C)n(C)n(-c3ccccc3)c2=O)c1	-1%	1%	0	-102*	1%	4%
OC(CN1C2=NCCN2c2ccccc21)c1ccc(Br)cc1 (stereo not given)	-3%	3%	-73*	21	-4%	-4%
C[N+](C)(C)CC(O)CC(=O)O (stereo not given)	3%	6%	14	-295*	1%	8%
O=C(c1cc(F)ccc1F)C1CCCN(Cc2cccn2-c2ccccn2)C1 (stereo not given)	-4%	2%	17	-36	3%	-15%
C[C@H]1C=CC(=O)O[C@H]1c1ccccc1	.	3%	-6	-2	.	2.5µM*
Cc1ccc(S(=O)(=O)CC(CN2CCOCC2)N2CCOCC2)cc1 (stereo not given)	7%	8%	3	-3	-3%	3%
COc1ccc(S(=O)(=O)N2CCOCC2)cc1NC(=O)c1ccc(SC)cc1OC	.	.	-3	-8	.	.
Cc1ccc(/C=C/C(=O)c2ccc(O)cc2)cc1	11µM*	-3%	-40	-1	0%	-9%
COc1ccc(/C(C)=N/NC(=O)c2cc(-c3cccnc3)nc3ccccc23)cc1	4%	8%	.	-19	0%	-3%
SMILES	p53 reactivation	S-ASM inh	KCNH2 3.1 block	hERG WT inh	Mm-Cpn inhibitor	uPA generation
CCN(CC(=O)Nc1c(F)cccc1F)C(=O)c1ccc(S(=O)(=O)N2CCC(C)CC2)cc1	-7%	-3%	0	6	0%	2%
COc1ccccc1NS(=O)(=O)c1ccc(-c2cnc(C3CC3)o2)cc1	-2%	2%	-5	1	1%	?
O=C(Nc1c(C(=O)N2CCN(c3ccccn3)CC2)oc2ccccc12)c1ccc([N+](=O)[O-])cc1	2%	-1%	-105*	?	-3%	0%
N#CN=CN1CC=C(c2ccc(Cl)cc2)CC1	.	.	-1	0	.	.
Cc1ccc(NC(=O)c2ccc(OCC3CCCO3)cc2)cc1Cl (stereo not given)	.	.	-1	-10	.	.
O=C(Nc1ccccc1OC(=O)c1ccccc1)c1ccccc1	.	-2%	12	20	.	11µM*
COc1ccc(/C=N/NC(=O)c2ccc(CN3c4cccc5cccc(c45)S3(=O)=O)cc2)cc1	-9%	53%	-21	14	-29%	3%
COc1ccc2ccccc2c1C1NC(=O)c2ccccc2N1 (stereo not given)	.	157%	-16	-11	.	-11%
O=C(Nc1ccccc1SCC1CSc2nc3ccccc3c(=O)n21)c1cccc(Cl)c1 (stereo not given)	-1%	-2%	-84*	-32	-2%	-5%
CC(=NNC(=S)N1CC2CCC(CC2)C1)c1ccncn1	.	-3%	0	-15	.	-9%
OC(CNCC1CCCO1)Cn1c2ccc(Cl)cc2c2cc(Cl)ccc21 (stereo not given)	-16%	-24%	-99*	?	-5%	1%
O=C1Nc2cc(Cl)c(Cl)cc2N(O)N1c1ccc(Cl)c(Cl)c1	-5%	12%	-107*	-19	2%	3%
CC1CCc2cc(F)ccc2N1C(=O)c1cccnc1 (stereo not given)	6%	4%	-3	8	-2%	-2%
Cc1ccc(CN2CCC(c3cc(-c4cccs4)n[nH]3)CC2)cc1	?	0%	-113*	-71*	0%	-3%
COc1ccccc1-n1c(CCC(=O)O)ccc1-c1ccccc1	.	9%	-16	3	-2%	-4%
Cc1c(CN2CCCC(C(=O)Nc3cccc(-n4cccn4)c3)C2)cnn1C (stereo not given)	11%	0%	8	-3	-2%	7.9µM*
COc1ccc(C2=NN(C(=O)CCC(=O)O)C(c3ccccc3)C2)cc1 (stereo not given)	-2%	0%	16	3	-4%	5%
CC(C)CN1CCC(=O)N([C@H](COc2ccccc2)Cc2ccccc2)CC1	3%	-3%	-90*	-13	-1%	6%
CCCCn1c(N)c(N(CC)C(=O)CCNC(=O)NC23CC4CC(CC(C4)C2)C3)c(=O)[nH]c1=O	-5%	7%	-71*	-3	-2%	9%
COCCOC(=O)c1[nH]c2c(c1C)C(=O)CC(c1cccs1)C2 (stereo not given)	11%	3%	9	-1	-13%	1µM*

Source: PubChem BioAssay
